# Inconclusive results are not listed. Activity calls are given as the source filed them. Rule for the calls: active = hit-call score of the fitted dose curve at least 0.9, where 1 is the maximum; inconclusive = response in the unintended direction; inactive = score below 0.9.
# Experiment: ACEA_ER_AUC_viability: ACEA Biosciences xCELLigence Real-Time Cell Analysis on Estrogen Receptor Agonism for Viability (AID 2283782);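 note: hit means loss of impedance signal meaning reduced cell growth or viability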
# Summary of the method: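 Viability endpoint: reduced impedance area under the curve relative to DMSO, recorded by real-time electrode sensing over ~80 h of continuous exposure. Duplicate plates of T47D in hormone-depleted medium; eight concentrations, 1:4 dilutions, 100 uM maximum.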
SMILES,AC50,outcome
CC1CCCCC1NC(=O)Nc1ccccc1 (stereo unspecified),26.2 µM (active),–
Oc1c(I)cc(I)cc1I,87.9 µM (active),–
O=CC=O,–,inactive
CN(CCCC(=O)c1cccnc1)N=O,–,inactive
NC(=O)CF,–,inactive
Nc1ccc(N=Nc2ccc(-c3ccc(N=Nc4c(S(=O)(=O)O)cc5cc(S(=O)(=O)O)c(N=Nc6ccccc6)c(O)c5c4N)cc3)cc2)c(N)c1,–,inactive
NC(=S)Nc1ccccc1,60.6 µM (active),–
CCc1ccccc1C,–,inactive
CC(=O)OC(c1ccccc1)C(Cl)(Cl)Cl (stereo unspecified),–,inactive
ClC1=C(Cl)[C@]2(Cl)[C@@H]3[C@@H](Cl)[C@@H](Cl)C[C@@H]3[C@@]1(Cl)C2(Cl)Cl,–,inactive
N#CCc1ccc(Cl)cc1,–,inactive
CCN(CC)C(=O)Cl,–,inactive
ClC(Cl)=C(Cl)C(Cl)=C(Cl)Cl,–,inactive
CCOC(=O)CP(=O)(OCC)OCC,36.8 µM (active),–
N#CCCO,22 µM (active),–
O=[N+]([O-])c1ccc2c3c(cccc13)CC2,–,inactive
COP(=S)(OC)Oc1cc(Cl)c(Cl)cc1Cl,88 µM (active),–
COC[C@H](C)N(C(=O)CCl)c1c(C)csc1C,–,inactive

SMILES,AC50,outcome
N#Cc1ccccn1,–,inactive
CC(C)=C[C@@H]1[C@@H](C(=O)OCc2coc(Cc3ccccc3)c2)C1(C)C,–,inactive
COS(=O)(=O)c1ccc(C)cc1,–,inactive
O=C(Cl)c1ccc(Cl)cc1,–,inactive
C=CC#N,–,inactive
CCSC(C)CC1CC(=O)C(C(CC)=NOC/C=C/Cl)=C(O)C1 (stereo unspecified),–,inactive
Cc1cc(Cl)ccc1O[C@H](C)C(=O)O,–,inactive
CCOP(=S)(OCC)SCCS(=O)(=O)CC,57.6 µM (active),–
Nc1ccc(Cl)cc1C(=O)c1ccccc1,–,inactive
O=P(O)(O)c1ccccc1,–,inactive
Nc1cccc2ccccc12,80.2 µM (active),–
OCC(O)CCl (stereo unspecified),–,inactive
ClC1=C(Cl)[C@]2(Cl)[C@H]3[C@H]([C@H]4C=C[C@H]3C4)[C@@]1(Cl)C2(Cl)Cl,83.2 µM (active),–
COc1cc2c(cc1OC)[C@@]13CCN4CC5=CCO[C@H]6CC(=O)N2[C@H]1[C@H]6[C@H]5C[C@H]43,–,inactive
C(=NC1CCCCC1)=NC1CCCCC1,28.6 µM (active),–
CCOP(=S)(OCC)Oc1ccc(S(C)=O)cc1 (stereo unspecified),–,inactive
C[C@H]1O[C@@H](O[C@H]2[C@@H](O)C[C@H](O[C@H]3[C@@H](O)C[C@H](O[C@H]4CC[C@@]5(C)[C@H](CC[C@@H]6[C@@H]5CC[C@]5(C)[C@@H](C7=CC(=O)OC7)CC[C@]65O)C4)O[C@@H]3C)O[C@@H]2C)C[C@H](O)[C@@H]1O,0.159 µM (active),–
O=[N+]([O-])c1c(Cl)c(Cl)cc(Cl)c1Cl,–,inactive
